# Test results as given in the supplement of paper PMC4022240.
# ± gives the standard deviation.
# T1: HaloTag-ATRX ADD domain (163-292)
# T1 chain: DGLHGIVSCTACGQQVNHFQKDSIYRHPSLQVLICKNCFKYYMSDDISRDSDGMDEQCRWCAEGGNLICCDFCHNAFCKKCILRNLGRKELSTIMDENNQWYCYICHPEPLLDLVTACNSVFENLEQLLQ
# Tests used:
# Test in all cases: peptide microarray binding signal (635 nm), min-max normalized on array (fraction of array maximum); higher = stronger binding
# Settings in all cases: peptide region: H3 5-17
# [1] = target: T1, HaloTag-ATRX ADD domain (163-292)
# Outline: (§1)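 Two probe formats were used for 1 h at 4°C: biotin-labelled HaloTag reader fusions (10 nM to 1 μM) with streptavidin-Alexa Fluor 647, and rabbit histone antibodies (1:10,000 to 1:2,000) with anti-rabbit Alexa 647. Both were applied to nitrocellulose arrays of histone 13-mer peptide–cellulose conjugates printed in triplicate with a Cy3 tracer and blocked overnight at 4°C. Signal was read at 635 nm and misprints at 532 nm on an Axon GenePix 4000B. Binding signal is expressed as the triplicate-spot mean intensity, min-max scaled for each library.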
# [2] = target: HaloTag-ING2 PHD (mouse Ing2 200-280)
# Outline: as §1
# [3] = target: anti-H3K4me3 antibody ab8580
# Outline: as §1
# [4] = target: anti-H3K9me3 antibody ab8898
# Outline: as §1
# [5] = peptide modifications: H3R8cit H3K9ac, binder concentration: 1:2,000 dilution
# [6] = peptide modifications: H3R8cit H3K9ac, binder concentration: 1:10,000 dilution
# [7] = peptide modifications: H3R8cit H3S10ph, binder concentration: 1:2,000 dilution
# [8] = peptide modifications: H3R8cit H3S10ph, binder concentration: 1:10,000 dilution
# [9] = peptide modifications: H3K14me1, binder concentration: 1:2,000 dilution
# [10] = peptide modifications: H3K14me1, binder concentration: 1:10,000 dilution
# [11] = peptide modifications: H3K9me3 H3K14me1, binder concentration: 1:2,000 dilution
# [12] = peptide modifications: H3K9me3 H3K14me1, binder concentration: 1:10,000 dilution
# [13] = peptide modifications: H3R8me1 H3K9me1, binder concentration: 1:2,000 dilution
# [14] = peptide modifications: H3R8me1 H3K9me1, binder concentration: 1:10,000 dilution
# [15] = peptide modifications: H3K9me3 H3K14me3, binder concentration: 1:2,000 dilution
# [16] = peptide modifications: H3K9me3 H3K14me3, binder concentration: 1:10,000 dilution
# [17] = peptide modifications: H3R8cit H3K9me1, binder concentration: 1:2,000 dilution
# [18] = peptide modifications: H3R8cit H3K9me1, binder concentration: 1:10,000 dilution
# [19] = peptide modifications: H3R8cit H3K9me2, binder concentration: 1:2,000 dilution
# [20] = peptide modifications: H3R8cit H3K9me2, binder concentration: 1:10,000 dilution
# [21] = peptide modifications: H3R8cit H3K9me3, binder concentration: 1:2,000 dilution
# [22] = peptide modifications: H3R8cit H3K9me3, binder concentration: 1:10,000 dilution
# [23] = peptide modifications: H3K9me3 H3T11ph, binder concentration: 1:2,000 dilution
# [24] = peptide modifications: H3K9me3 H3T11ph, binder concentration: 1:10,000 dilution
binder,measurement,setting,value
QTARKSTGGKAPR [H3 5-17 Q T A Rcit Kac S T G G K A P R],peptide microarray binding signal,"[1]; peptide modifications: H3R8cit H3K9ac, binder concentration: 50 nM",0.0106 ± 0.00074
same,peptide microarray binding signal,"[1]; peptide modifications: H3R8cit H3K9ac, binder concentration: 500 nM",0.0249 ± 0.0053
same,peptide microarray binding signal,"[2]; peptide modifications: H3R8cit H3K9ac, binder concentration: 10 nM",0.0426 ± 0.0074
same,peptide microarray binding signal,"[2]; peptide modifications: H3R8cit H3K9ac, binder concentration: 100 nM",0.0673 ± 0.0053
same,peptide microarray binding signal,[3]; [5],0.0133 ± 0.0056
same,peptide microarray binding signal,[3]; [6],0.0146 ± 0.0065
same,peptide microarray binding signal,[4]; [5],0.0143 ± 0.0052
same,peptide microarray binding signal,[4]; [6],0.0112 ± 0.00045
QTARKSTGGKAPR [H3 5-17 Q T A Rcit K Sph T G G K A P R],peptide microarray binding signal,"[1]; peptide modifications: H3R8cit H3S10ph, binder concentration: 50 nM",0.00417 ± 0.00041
same,peptide microarray binding signal,"[1]; peptide modifications: H3R8cit H3S10ph, binder concentration: 500 nM",0.0107 ± 0.0011
same,peptide microarray binding signal,"[2]; peptide modifications: H3R8cit H3S10ph, binder concentration: 10 nM",0.00949 ± 0.0015
same,peptide microarray binding signal,"[2]; peptide modifications: H3R8cit H3S10ph, binder concentration: 100 nM",0.0187 ± 0.0059
same,peptide microarray binding signal,[3]; [7],0.00211 ± 0.00036
same,peptide microarray binding signal,[3]; [8],0.00194 ± 0.00019
same,peptide microarray binding signal,[4]; [7],0.00183 ± 0.00048
same,peptide microarray binding signal,[4]; [8],0.00133 ± 7.9e-05
QTARKSTGGKAPR [H3 5-17 Q T A R K S T G G Kme A P R],peptide microarray binding signal,"[1]; peptide modifications: H3K14me1, binder concentration: 50 nM",0.0197 ± 0.00048
same,peptide microarray binding signal,"[1]; peptide modifications: H3K14me1, binder concentration: 500 nM",0.047 ± 0.0024
same,peptide microarray binding signal,"[2]; peptide modifications: H3K14me1, binder concentration: 10 nM",0.0957 ± 0.02
same,peptide microarray binding signal,"[2]; peptide modifications: H3K14me1, binder concentration: 100 nM",0.0987 ± 0.016
same,peptide microarray binding signal,[3]; [9],0.0306 ± 0.0089
same,peptide microarray binding signal,[3]; [10],0.0289 ± 0.0032
same,peptide microarray binding signal,[4]; [9],0.0125 ± 0.0013
same,peptide microarray binding signal,[4]; [10],0.0104 ± 0.0012
QTARKSTGGKAPR [H3 5-17 Q T A R Kme3 S T G G Kme A P R],peptide microarray binding signal,"[1]; peptide modifications: H3K9me3 H3K14me1, binder concentration: 50 nM",0.00285 ± 0.00016
same,peptide microarray binding signal,"[1]; peptide modifications: H3K9me3 H3K14me1, binder concentration: 500 nM",0.00524 ± 0.00015
same,peptide microarray binding signal,"[2]; peptide modifications: H3K9me3 H3K14me1, binder concentration: 10 nM",0.00406 ± 0.00024
same,peptide microarray binding signal,"[2]; peptide modifications: H3K9me3 H3K14me1, binder concentration: 100 nM",0.0116 ± 0.00073
same,peptide microarray binding signal,[3]; [11],0.00483 ± 0.00038
same,peptide microarray binding signal,[3]; [12],0.00251 ± 9.7e-05
same,peptide microarray binding signal,[4]; [11],0.175 ± 0.043
same,peptide microarray binding signal,[4]; [12],0.0981 ± 0.043
QTARKSTGGKAPR [H3 5-17 Q T A Rme Kme S T G G K A P R],peptide microarray binding signal,"[1]; peptide modifications: H3R8me1 H3K9me1, binder concentration: 50 nM",0.01 ± 0.0016
same,peptide microarray binding signal,"[1]; peptide modifications: H3R8me1 H3K9me1, binder concentration: 500 nM",0.0241 ± 0.0051
same,peptide microarray binding signal,"[2]; peptide modifications: H3R8me1 H3K9me1, binder concentration: 10 nM",0.0382 ± 0.016
same,peptide microarray binding signal,"[2]; peptide modifications: H3R8me1 H3K9me1, binder concentration: 100 nM",0.0483 ± 0.0026
same,peptide microarray binding signal,[3]; [13],0.0217 ± 0.00038
same,peptide microarray binding signal,[3]; [14],0.0201 ± 0.0019
same,peptide microarray binding signal,[4]; [13],0.034 ± 0.009
same,peptide microarray binding signal,[4]; [14],0.0236 ± 0.0018
QTARKSTGGKAPR [H3 5-17 Q T A R Kme3 S T G G Kme3 A P R],peptide microarray binding signal,"[1]; peptide modifications: H3K9me3 H3K14me3, binder concentration: 50 nM",0.00721 ± 0.00063
same,peptide microarray binding signal,"[1]; peptide modifications: H3K9me3 H3K14me3, binder concentration: 500 nM",0.00614 ± 0.00023
same,peptide microarray binding signal,"[2]; peptide modifications: H3K9me3 H3K14me3, binder concentration: 10 nM",0.00549 ± 0.00022
same,peptide microarray binding signal,"[2]; peptide modifications: H3K9me3 H3K14me3, binder concentration: 100 nM",0.00609 ± 0.00036
same,peptide microarray binding signal,[3]; [15],0.0344 ± 0.0088
same,peptide microarray binding signal,[3]; [16],0.0374 ± 0.015
same,peptide microarray binding signal,[4]; [15],0.241 ± 0.054
same,peptide microarray binding signal,[4]; [16],0.261 ± 0.13
QTARKSTGGKAPR [H3 5-17 Q T A Rcit Kme S T G G K A P R],peptide microarray binding signal,"[1]; peptide modifications: H3R8cit H3K9me1, binder concentration: 50 nM",0.00686 ± 0.00018
same,peptide microarray binding signal,"[1]; peptide modifications: H3R8cit H3K9me1, binder concentration: 500 nM",0.0113 ± 0.00044
same,peptide microarray binding signal,"[2]; peptide modifications: H3R8cit H3K9me1, binder concentration: 10 nM",0.0186 ± 0.0018
same,peptide microarray binding signal,"[2]; peptide modifications: H3R8cit H3K9me1, binder concentration: 100 nM",0.0317 ± 0.0022
same,peptide microarray binding signal,[3]; [17],0.00427 ± 0.00041
same,peptide microarray binding signal,[3]; [18],0.00394 ± 6.2e-05
same,peptide microarray binding signal,[4]; [17],0.00462 ± 0.00021
same,peptide microarray binding signal,[4]; [18],0.00311 ± 7e-05
QTARKSTGGKAPR [H3 5-17 Q T A Rcit Kme2 S T G G K A P R],peptide microarray binding signal,"[1]; peptide modifications: H3R8cit H3K9me2, binder concentration: 50 nM",0.0094 ± 0.00026
same,peptide microarray binding signal,"[1]; peptide modifications: H3R8cit H3K9me2, binder concentration: 500 nM",0.0211 ± 0.0019
same,peptide microarray binding signal,"[2]; peptide modifications: H3R8cit H3K9me2, binder concentration: 10 nM",0.0388 ± 0.00083
same,peptide microarray binding signal,"[2]; peptide modifications: H3R8cit H3K9me2, binder concentration: 100 nM",0.0648 ± 0.0026
same,peptide microarray binding signal,[3]; [19],0.016 ± 0.0013
same,peptide microarray binding signal,[3]; [20],0.0193 ± 0.00081
same,peptide microarray binding signal,[4]; [19],0.271 ± 0.036
same,peptide microarray binding signal,[4]; [20],0.197 ± 0.037
QTARKSTGGKAPR [H3 5-17 Q T A Rcit Kme3 S T G G K A P R],peptide microarray binding signal,"[1]; peptide modifications: H3R8cit H3K9me3, binder concentration: 50 nM",0.0148 ± 0.00057
same,peptide microarray binding signal,"[1]; peptide modifications: H3R8cit H3K9me3, binder concentration: 500 nM",0.036 ± 0.002
same,peptide microarray binding signal,"[2]; peptide modifications: H3R8cit H3K9me3, binder concentration: 10 nM",0.0937 ± 0.0048
same,peptide microarray binding signal,"[2]; peptide modifications: H3R8cit H3K9me3, binder concentration: 100 nM",0.102 ± 0.013
same,peptide microarray binding signal,[3]; [21],0.453 ± 0.025
same,peptide microarray binding signal,[3]; [22],0.334 ± 0.09
same,peptide microarray binding signal,[4]; [21],1 ± 0.068
same,peptide microarray binding signal,[4]; [22],0.952 ± 0.059
QTARKSTGGKAPR [H3 5-17 Q T A R Kme3 S Tph G G K A P R],peptide microarray binding signal,"[1]; peptide modifications: H3K9me3 H3T11ph, binder concentration: 50 nM",0.00737 ± 0.0032
same,peptide microarray binding signal,"[1]; peptide modifications: H3K9me3 H3T11ph, binder concentration: 500 nM",0.00981 ± 0.0012
same,peptide microarray binding signal,"[2]; peptide modifications: H3K9me3 H3T11ph, binder concentration: 10 nM",0.00352 ± 0.00053
same,peptide microarray binding signal,"[2]; peptide modifications: H3K9me3 H3T11ph, binder concentration: 100 nM",0.00539 ± 0.0012
same,peptide microarray binding signal,[3]; [23],0.00485 ± 0.00012
same,peptide microarray binding signal,[3]; [24],0.00747 ± 0.0029
same,peptide microarray binding signal,[4]; [23],0.215 ± 0.078
same,peptide microarray binding signal,[4]; [24],0.229 ± 0.095
